# For part of these data: Results with a measured potency or affinity are listed apart.
# Legend:
# Design in all cases: scale not given: direction of the effect not stated beside the values
# [1] = target: Protein translocase subunit SecA (Escherichia coli (strain K12)) (UniProt P10408); test: Assay to Identify E. coli SecA ATPase Inhibitors; assay type: functional; conditions: 30 µM
# [2] = target: T1, Ubiquitin-activating enzyme e1, putative (Leishmania donovani (strain BPK282A1)) (UniProt E9BSI1); test: Leishmania donovani Ubiquitin Activating Enzyme (LdE1); assay type: functional; conditions: 30 µM
# T1 sequence (whole entry): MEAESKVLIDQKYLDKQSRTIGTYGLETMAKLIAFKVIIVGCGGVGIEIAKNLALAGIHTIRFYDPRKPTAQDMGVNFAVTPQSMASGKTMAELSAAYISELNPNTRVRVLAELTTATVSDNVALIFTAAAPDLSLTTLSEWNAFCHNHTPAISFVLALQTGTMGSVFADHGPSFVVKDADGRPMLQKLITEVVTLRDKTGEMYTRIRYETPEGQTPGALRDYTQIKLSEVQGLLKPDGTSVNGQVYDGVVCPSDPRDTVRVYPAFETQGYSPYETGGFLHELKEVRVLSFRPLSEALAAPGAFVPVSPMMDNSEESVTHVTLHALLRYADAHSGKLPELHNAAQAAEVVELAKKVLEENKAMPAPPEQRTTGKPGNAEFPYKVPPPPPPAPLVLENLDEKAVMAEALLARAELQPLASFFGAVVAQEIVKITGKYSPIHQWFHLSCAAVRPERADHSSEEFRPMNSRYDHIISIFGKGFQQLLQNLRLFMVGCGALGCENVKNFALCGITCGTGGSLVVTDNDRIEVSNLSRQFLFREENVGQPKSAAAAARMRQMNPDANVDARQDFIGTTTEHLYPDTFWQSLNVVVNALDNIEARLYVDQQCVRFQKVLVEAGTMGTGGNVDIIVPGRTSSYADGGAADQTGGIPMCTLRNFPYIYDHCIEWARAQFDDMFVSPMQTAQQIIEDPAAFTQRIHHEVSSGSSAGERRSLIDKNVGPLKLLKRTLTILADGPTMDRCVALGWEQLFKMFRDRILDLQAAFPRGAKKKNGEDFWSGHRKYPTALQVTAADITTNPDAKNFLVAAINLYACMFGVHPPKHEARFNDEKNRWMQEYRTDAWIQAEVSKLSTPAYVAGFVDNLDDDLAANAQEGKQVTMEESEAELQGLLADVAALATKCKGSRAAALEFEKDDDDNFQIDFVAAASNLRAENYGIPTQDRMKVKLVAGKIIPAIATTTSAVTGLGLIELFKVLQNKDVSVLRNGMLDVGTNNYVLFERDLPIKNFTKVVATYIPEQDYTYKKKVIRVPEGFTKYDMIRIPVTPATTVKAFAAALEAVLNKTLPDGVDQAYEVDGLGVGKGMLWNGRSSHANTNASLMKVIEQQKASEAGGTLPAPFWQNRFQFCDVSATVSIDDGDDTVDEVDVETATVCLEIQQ
# [3] = target: AMP-activated protein kinase, AMPK (Homo sapiens) (UniProt P54646+O43741+P54619+Q9UGJ0+Q9Y478+Q13131+Q9UGI9); test: AMP-dependent Kinase enzyme assay. An in vitro enzyme assay that detects ADP turnover that is directly proportional to AMPK activity. This uses naive AMPK that is activated during the assay with MK-8722; assay type: functional; conditions: 30 µM
# [4] = target: Sialic acid-binding Ig-like lectin 9 (Homo sapiens) (UniProt Q9Y336); test: Hs-Siglec9 ALPHAscreen SOP 20170721; conditions: 10 µM
# Trypanosoma cruzi = test: Trypanosoma cruzi phosphomannomutase and mannose-1-phosphate guanylyltransferase assay; assay type: functional; conditions: 10 µM
# [5] = target: T2, Arginase-2, mitochondrial (Homo sapiens) (UniProt P78540); test: in vitro enzyme assay to detect the production of urea directly proportional to the activity of Arginase II; assay type: functional; conditions: 33.3 µM; further: in the data most compounds retested in dose-response had high values
# T2 sequence (whole entry): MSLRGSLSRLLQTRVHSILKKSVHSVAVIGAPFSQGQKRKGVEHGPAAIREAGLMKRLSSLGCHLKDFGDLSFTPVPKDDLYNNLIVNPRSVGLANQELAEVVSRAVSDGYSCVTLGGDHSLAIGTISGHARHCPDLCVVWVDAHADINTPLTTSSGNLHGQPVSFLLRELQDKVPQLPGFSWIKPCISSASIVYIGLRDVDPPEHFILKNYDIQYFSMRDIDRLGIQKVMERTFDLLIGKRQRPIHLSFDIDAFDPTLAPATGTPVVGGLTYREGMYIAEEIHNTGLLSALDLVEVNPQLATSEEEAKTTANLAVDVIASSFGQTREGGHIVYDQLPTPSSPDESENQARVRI
# [6] = target: T3, Proteasome subunit beta (Trypanosoma cruzi) (UniProt O96673); test: Trypanosoma cruzi proteasome chymotrypsin-like activity (TcProtChymo) assay.; further: in the data most compounds retested in dose-response had high values; assay type: functional; conditions: 9.37 µM
# T3 sequence (whole entry): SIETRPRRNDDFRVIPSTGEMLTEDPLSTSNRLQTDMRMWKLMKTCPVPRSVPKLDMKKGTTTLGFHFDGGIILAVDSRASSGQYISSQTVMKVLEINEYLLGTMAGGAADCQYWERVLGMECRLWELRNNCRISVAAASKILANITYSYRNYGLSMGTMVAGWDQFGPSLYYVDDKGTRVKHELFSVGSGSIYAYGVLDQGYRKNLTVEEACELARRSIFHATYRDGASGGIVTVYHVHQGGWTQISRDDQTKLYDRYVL
# Homo sapiens = species on record: Homo sapiens; test: To identify inhibition of the IFN signalling (Jak-Stat) pathway via expression of an eGFP reporter gene under the control of an IFN-stimulated response element (ISRE) containing MxA promoter.; assay type: functional; conditions: 30 µM
# [7] = target: T4, Tyrosyl-tRNA synthetase, putative (Trypanosoma cruzi (strain CL Brener)) (UniProt Q4DSP6); test: Trypanosoma cruzi tyrosyl tRNA synthetase (TcYRS) _High Tyrosine SOP; assay type: functional; conditions: 30 µM; further: in the data most compounds retested in dose-response had high values
# T4 sequence (whole entry): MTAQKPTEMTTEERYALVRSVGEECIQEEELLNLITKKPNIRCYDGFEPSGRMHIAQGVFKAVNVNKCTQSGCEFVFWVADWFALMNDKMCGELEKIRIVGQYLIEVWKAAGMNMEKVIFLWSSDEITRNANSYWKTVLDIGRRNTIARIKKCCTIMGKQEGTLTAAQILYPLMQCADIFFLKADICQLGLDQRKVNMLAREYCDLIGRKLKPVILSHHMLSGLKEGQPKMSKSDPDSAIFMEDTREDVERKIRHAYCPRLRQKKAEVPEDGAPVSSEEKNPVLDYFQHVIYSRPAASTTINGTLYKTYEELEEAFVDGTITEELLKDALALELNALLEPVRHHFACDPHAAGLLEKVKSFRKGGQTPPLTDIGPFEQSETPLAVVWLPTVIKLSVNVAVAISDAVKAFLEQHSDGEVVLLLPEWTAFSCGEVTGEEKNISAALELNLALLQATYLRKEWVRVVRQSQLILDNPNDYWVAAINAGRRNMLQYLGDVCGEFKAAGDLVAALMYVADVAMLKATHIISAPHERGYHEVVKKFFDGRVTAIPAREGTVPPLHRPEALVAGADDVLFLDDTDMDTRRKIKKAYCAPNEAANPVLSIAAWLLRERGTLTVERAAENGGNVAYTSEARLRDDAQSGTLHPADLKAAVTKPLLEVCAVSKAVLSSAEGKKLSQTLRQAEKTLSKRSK
# [8] = target: T4, Tyrosyl-tRNA synthetase, putative (Trypanosoma cruzi (strain CL Brener)); test: Trypanosoma cruzi tyrosyl tRNA synthetase (TcYRS) SOP; assay type: functional; conditions: 30 µM
# [9] = target: Chromo domain-containing protein 1 (Saccharomyces cerevisiae (strain ATCC 204508 / S288c) (Baker's yeast)) (UniProt P32657); test: ScCHD-1 Enzyme Inhibition Assay; assay type: functional; conditions: 30 µM; further: in the data most compounds retested in dose-response had high values
# Chain of Chromo domain-containing protein 1 (Saccharomyces cerevisiae (strain ATCC 204508 / S288c) (Baker's yeast)) (P32657 whole entry, the tested form may be a part): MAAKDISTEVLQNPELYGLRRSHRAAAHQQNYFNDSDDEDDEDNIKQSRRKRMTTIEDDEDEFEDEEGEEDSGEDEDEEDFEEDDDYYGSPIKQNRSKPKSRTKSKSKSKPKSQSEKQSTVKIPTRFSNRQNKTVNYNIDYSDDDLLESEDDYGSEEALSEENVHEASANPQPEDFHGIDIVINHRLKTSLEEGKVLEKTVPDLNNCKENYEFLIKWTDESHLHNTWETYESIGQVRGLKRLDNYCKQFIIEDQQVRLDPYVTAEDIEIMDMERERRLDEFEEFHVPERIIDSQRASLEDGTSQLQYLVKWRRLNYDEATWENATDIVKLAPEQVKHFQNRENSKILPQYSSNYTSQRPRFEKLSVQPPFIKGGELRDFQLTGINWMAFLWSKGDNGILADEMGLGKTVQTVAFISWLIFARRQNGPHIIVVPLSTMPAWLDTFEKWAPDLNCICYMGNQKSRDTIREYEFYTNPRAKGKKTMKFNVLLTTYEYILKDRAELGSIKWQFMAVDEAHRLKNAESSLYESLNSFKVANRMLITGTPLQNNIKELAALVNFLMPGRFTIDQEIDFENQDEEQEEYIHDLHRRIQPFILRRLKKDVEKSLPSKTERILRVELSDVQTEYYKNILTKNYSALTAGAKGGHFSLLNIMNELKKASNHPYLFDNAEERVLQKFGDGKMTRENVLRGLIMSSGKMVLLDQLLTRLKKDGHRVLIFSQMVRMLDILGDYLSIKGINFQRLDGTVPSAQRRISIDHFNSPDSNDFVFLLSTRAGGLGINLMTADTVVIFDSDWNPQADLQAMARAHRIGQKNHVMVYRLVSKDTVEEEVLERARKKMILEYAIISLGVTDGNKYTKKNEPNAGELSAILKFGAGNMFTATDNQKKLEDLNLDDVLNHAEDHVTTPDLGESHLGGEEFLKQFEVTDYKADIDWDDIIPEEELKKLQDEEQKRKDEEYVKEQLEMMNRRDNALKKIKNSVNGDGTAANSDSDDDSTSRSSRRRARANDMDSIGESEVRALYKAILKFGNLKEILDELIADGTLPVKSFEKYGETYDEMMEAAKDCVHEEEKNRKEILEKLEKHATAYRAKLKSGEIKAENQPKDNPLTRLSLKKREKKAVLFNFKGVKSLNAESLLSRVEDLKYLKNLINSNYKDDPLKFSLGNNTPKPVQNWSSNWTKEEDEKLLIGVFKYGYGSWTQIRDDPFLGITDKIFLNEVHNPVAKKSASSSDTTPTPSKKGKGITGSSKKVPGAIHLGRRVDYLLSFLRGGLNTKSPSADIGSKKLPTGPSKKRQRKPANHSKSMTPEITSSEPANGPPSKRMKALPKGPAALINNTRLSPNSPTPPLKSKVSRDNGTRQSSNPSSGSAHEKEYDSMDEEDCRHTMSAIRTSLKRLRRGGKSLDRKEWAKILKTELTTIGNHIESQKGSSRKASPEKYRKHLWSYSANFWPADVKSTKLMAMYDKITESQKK
# Chain of Sialic acid-binding Ig-like lectin 9 (Homo sapiens) (Q9Y336 whole entry): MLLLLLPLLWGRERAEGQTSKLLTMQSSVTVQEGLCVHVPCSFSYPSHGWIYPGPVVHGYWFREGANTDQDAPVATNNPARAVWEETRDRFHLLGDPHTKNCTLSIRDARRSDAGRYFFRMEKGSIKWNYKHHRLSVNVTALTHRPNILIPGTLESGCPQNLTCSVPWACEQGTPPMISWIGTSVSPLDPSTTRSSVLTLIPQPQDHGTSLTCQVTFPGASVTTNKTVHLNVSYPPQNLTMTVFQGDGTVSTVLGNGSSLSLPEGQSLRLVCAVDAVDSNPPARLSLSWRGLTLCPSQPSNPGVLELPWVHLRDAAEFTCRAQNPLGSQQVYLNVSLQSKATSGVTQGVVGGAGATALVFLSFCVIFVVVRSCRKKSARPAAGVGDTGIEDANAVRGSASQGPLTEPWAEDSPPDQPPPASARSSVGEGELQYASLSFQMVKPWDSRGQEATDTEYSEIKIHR
# Chain of Protein translocase subunit SecA (Escherichia coli (strain K12)) (P10408 whole entry): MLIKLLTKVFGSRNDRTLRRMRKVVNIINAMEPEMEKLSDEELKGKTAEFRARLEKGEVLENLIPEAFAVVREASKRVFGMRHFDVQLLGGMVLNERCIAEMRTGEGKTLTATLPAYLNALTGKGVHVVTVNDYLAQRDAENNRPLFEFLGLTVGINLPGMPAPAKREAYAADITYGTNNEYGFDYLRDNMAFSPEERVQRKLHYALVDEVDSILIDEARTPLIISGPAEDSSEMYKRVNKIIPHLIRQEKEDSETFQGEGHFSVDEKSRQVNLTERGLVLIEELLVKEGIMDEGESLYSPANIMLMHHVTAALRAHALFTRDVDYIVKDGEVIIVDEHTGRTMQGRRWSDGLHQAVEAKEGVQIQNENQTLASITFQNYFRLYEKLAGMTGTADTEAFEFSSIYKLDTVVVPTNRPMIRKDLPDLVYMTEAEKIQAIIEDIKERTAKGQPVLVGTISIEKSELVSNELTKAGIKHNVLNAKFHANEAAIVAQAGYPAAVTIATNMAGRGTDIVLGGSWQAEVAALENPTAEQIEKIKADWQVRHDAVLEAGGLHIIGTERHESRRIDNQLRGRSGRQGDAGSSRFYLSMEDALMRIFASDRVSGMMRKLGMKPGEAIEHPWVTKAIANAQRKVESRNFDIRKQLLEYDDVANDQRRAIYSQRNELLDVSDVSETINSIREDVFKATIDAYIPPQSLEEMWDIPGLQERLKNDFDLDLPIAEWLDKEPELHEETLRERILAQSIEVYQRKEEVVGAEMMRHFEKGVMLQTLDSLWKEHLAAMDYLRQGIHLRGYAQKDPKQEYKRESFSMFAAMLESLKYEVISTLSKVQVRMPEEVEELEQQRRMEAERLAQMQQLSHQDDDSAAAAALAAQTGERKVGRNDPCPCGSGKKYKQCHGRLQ
Compound,Percent Effect [1] [%],Percent Effect [2] [%],Percent Effect [3] [%],Percent Effect [4] [%],Percent Effect (Trypanosoma cruzi) [%],Percent Effect [5] [%],Percent Effect [6] [%],Percent Effect (Homo sapiens) [%],Percent Effect [7] [%],Percent Effect [8] [%],Percent Effect [9] [%]
O=C(c1cnccn1)N1C[C@@H]2CC[C@H](C1)N(C(=O)Cc1ccsc1)C2,-5.86,2.6,5.34,4.9,-4.82,-16.6,9.32,8.73,5.38,3.7,-0.624
COc1cccc(CCNC(=O)CN2CCN(C)CC2C)c1 (stereo unspecified),-1.66,0,-4.34,-5.98,-4.92,3.51,14.5,18.7,4.95,15.8,-5.6
O=C(c1cccc(CNCC2CNc3ccnn3C2)c1)N1CCCC1 (stereo unspecified),-3.44,8.86,-18.1,-4.78,4.41,-4.09,18.4,6.92,8.33,10.1,-18.2
Cc1cc(S(=O)(=O)N2CCCc3cc(F)cc(F)c32)sc1C(=O)O,-9.52,-2.67,2.83,0.801,-6.33,-2.6,9.59,7.51,-14.8,-18.5,-5.34
Cc1ccc(CN2CCCC3(CCN(S(C)(=O)=O)C3)C2)o1 (stereo unspecified),-3.67,8,11.7,5.08,-1.97,-4.43,3.96,15.2,6.38,14.1,-3.22
Fc1ccc(CN2CCO[C@H]3[C@H](OCCN4CCCC4)CC[C@@H]32)cc1,7.01,10.7,5.78,7.14,-4.05,-51.1,12.8,-9.42,5.21,12.5,-3.68

# From ChEMBL document CHEMBL3988442, “University of Dundee, Small-Polar-MMV Screening Library” (2021)
